# Measured values as given in PubChem BioAssay.
# Where “and” joins values, the source holds several entries; their conditions need not be identical. Equal entries are not always repeated. Calls of active or inactive are those of the source.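 The calls were made as follows, unless noted: active = thallium flux through the channel raised or lowered by more than 3 SD from vehicle-only wells, actives on both sides; inactive = the rest.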
# How the values were obtained:
# [1] = signal quenchers or enhancers, Cy5 substrate/SSB – biochemical, NIH Clinical Collection, E. coli SSB, artefact control for HCV NS3 helicase inhibitor project (AID 743268; call rule not given here); details: Cy5-oligo bound E. coli SSB, fluorescence interference
# [2] = system: Hepatitis C virus NS3 helicase; assay: blockers of NS3h binding to DNA – biochemical, fluorescence polarization, NIH Clinical Collection, primary screen (AID 743270; call rule not given here); details: NS3 helicase binding to Cy5-dT15 DNA, stronger effect = higher value, concentration not given here
# [3] = biological target: Single-stranded DNA-binding protein (Escherichia coli (strain K12)) (UniProt P0AGE0); assay: SSB-ssDNA binding inhibitors – biochemical, fluorescence polarization, NIH Clinical Collection, counter-screen for HCV NS3 helicase inhibitor project (AID 743271; in the data active = inhibition above about 28%); details: E. coli SSB-DNA binding, stronger effect = higher value, concentration not given here
# [4] = compounds distorting NS3 helicase fluorescence signal – biochemical, NIH Clinical Collection, artefact control for HCV NS3 helicase inhibitor project (AID 743272; call rule not given here;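 also: HCV NS3 helicase with a Cy5 labelled single stranded DNA probe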); details: fluorescence interference counterscreen, HCV NS3 helicase assay; stronger effect = lower value
# [5] = biological target: 6-phosphogluconate dehydrogenase, decarboxylating (Homo sapiens) (UniProt P52209); assay: inhibition of human phosphogluconate dehydrogenase – biochemical, recombinant enzyme, NADPH absorbance, primary screen (AID 1159550;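 active = at least 20% inhibition of 6-phosphogluconate dehydrogenase activity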); details: recombinant 6PGD, NADPH absorbance 341 nm; at 10 µM; stronger effect = higher value
# Sequence of 6-phosphogluconate dehydrogenase, decarboxylating (Homo sapiens) (P52209 whole entry, looked up): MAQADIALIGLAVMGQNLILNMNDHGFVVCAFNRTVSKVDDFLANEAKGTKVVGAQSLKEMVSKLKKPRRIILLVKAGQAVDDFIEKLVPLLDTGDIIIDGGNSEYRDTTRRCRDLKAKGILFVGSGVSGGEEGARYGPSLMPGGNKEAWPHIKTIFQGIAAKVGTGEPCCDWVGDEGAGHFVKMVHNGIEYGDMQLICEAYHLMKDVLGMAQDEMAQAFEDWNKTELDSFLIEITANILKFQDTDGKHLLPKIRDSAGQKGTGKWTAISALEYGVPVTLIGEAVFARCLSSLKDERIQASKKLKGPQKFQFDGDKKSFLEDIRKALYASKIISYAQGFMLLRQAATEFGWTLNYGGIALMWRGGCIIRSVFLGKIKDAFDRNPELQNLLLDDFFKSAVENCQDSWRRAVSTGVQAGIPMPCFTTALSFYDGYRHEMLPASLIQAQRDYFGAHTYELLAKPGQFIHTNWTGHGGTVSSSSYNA
# [6] = modulation of C. elegans fzo-1 (AID 1259413; call rule not given here;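 also: fzo-1 mutant C. elegans worms in liquid wells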); details: C. elegans fzo-1 modulator screen, mean read-out; stronger effect = higher value
# [7] = EMT-state selective cytotoxicity in co-culture – imaging, PC-3E GFP, TEM4-18 mCherry, primary screen (AID 1345086;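 active = compounds killing one labelled cell type while sparing the other, by normalised counts and ratio limits, not self-fluorescent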;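 as to all read-outs here: cells exposed to compound for 72 h before imaging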;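 as to red/green cell ratio (normalised): normalised mesenchymal count divided by normalised epithelial count so high means epithelial killing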); details: PC-3E GFP / TEM4-18 mCherry co-culture, imaging cell counts, at 1 µM; for red/green cell ratio (normalised): actives lie on both sides, counts scaled to control wells, 1 = unselective
# [8] = MELAS cybrid and Rieske KO viability enhancers – cell-based, MELAS cybrids, Rieske KO mouse fibroblasts, CellTiter-Glo, primary screen (AID 1508586;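 active = mean z-score across replicates of 1.96 or higher in either the MELAS or the Rieske mutant cell line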;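 also: z relative to plate mean and SD of compound and empty wells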); details: low glucose
# [9] = biological target: Mitogen-activated protein kinase 7 (Homo sapiens) (UniProt Q13164); assay: Gal4-ERK5 driven luciferase induction – cell-based, HTS, primary screen (AID 1508626;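 active = luciferase signal above three times the same-plate solvent-only control wells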;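 also: luciferase driven by Gal4-ERK5 fusion binding five Gal4 sites before minimal TATA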); details: HeLa Gal4-ERK5 transactivation, 18 h, at 5 µM, stronger effect = higher value
# Sequence of Mitogen-activated protein kinase 7 (Homo sapiens) (Q13164 whole entry, looked up, the tested form may be a part): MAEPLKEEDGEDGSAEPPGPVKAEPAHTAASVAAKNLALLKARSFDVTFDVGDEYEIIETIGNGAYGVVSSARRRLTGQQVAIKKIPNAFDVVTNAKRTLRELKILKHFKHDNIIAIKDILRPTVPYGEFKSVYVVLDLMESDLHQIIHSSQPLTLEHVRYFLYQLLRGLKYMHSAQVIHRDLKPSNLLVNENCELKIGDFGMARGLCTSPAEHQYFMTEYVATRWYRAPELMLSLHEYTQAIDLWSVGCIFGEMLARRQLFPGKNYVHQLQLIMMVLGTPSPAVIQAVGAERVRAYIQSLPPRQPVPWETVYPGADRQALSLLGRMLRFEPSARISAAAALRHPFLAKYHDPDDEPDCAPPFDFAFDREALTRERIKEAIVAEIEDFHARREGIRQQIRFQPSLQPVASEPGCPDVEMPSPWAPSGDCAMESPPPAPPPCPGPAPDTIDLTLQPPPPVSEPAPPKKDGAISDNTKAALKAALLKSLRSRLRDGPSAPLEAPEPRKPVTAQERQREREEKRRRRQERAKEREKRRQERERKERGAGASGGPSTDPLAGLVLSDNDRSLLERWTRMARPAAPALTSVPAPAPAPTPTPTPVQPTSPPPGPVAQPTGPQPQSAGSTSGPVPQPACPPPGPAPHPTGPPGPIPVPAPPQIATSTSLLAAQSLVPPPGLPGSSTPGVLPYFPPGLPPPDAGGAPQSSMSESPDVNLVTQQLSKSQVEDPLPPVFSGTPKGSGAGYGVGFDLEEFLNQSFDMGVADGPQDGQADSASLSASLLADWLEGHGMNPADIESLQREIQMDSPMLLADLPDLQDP
# [10] = system: F380Y; assay: BK channel mutant inhibitors and activators – cell-based, U2OS BacMam, thallium flux, beta subunits, selectivity assay, profiling panel (AID 1259406); details: U2OS BacMam BK variants, at 30 µM;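 also: initial slope of Thallos dye fluorescence rise after thallium is added; log ratio against the mean of 0.3% DMSO vehicle wells on the same plate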
# [11] = system: F380Y/beta1; assay: as above; details: U2OS BacMam BK variants, at 30 µM
# [12] = system: F380Y/beta2Delta; assay: as above; details: U2OS BacMam BK variants, at 30 µM
# [13] = system: F380Y/beta4; assay: as above; details: U2OS BacMam BK variants, at 30 µM
# [14] = biological target: Calcium-activated potassium channel subunit alpha-1 (Homo sapiens) + Leucine-rich repeat-containing protein 26 (Homo sapiens) (UniProt Q12791+Q2I0M4); assay: as above; details: U2OS BacMam BK variants, F380Y/Slo1WT/gamma1, at 30 µM
# Sequence of Calcium-activated potassium channel subunit alpha-1 (Homo sapiens) + Leucine-rich repeat-containing protein 26 (Homo sapiens) (Q2I0M4 whole entry, looked up, one chain of several): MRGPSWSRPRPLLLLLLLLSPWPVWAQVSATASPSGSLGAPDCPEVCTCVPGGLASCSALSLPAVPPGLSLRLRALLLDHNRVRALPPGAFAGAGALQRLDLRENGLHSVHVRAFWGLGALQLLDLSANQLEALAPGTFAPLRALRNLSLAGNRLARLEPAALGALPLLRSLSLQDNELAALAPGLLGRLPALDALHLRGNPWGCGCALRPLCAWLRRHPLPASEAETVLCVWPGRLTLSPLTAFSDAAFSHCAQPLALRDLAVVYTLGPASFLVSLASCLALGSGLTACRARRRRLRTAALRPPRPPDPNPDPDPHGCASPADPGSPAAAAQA
# [15] = system: R275C; assay: as above; details: U2OS BacMam BK variants, at 30 µM
# [16] = system: R275C/beta1; assay: as above; details: U2OS BacMam BK variants, at 30 µM
# [17] = system: R275C/beta2Delta; assay: as above; details: U2OS BacMam BK variants, at 30 µM
# [18] = P. berghei load reduction in hepatocytes – cell-based, HepG2, luciferase luminescence, HepG2 viability, primary screen (AID 624349; in the data active = parasite load remaining mostly below about 12%, no sharp cut-off; inactive = mostly above about 10%;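 also: 100% = mean of DMSO negative control wells on the same plate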); details: P. berghei liver stage in HepG2, luciferase luminescence, concentration not given here; parasite load remaining: stronger effect = lower value; viability: measured here: HepG2 viability without parasites
# [19] = viability loss with induced miR-34 in A549 – imaging, A549 dox-inducible miR-34, nuclei and caspase counts, primary screen (AID 1347080;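 active = compounds whose cell count with miR-34 switched on is under 0.7 times the count with it off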); details: A549 miR-34 inducible, Hoechst nuclei count, 48 h
# [20] = measured here: epithelial PC-3E GFP cell survival
# [21] = measured here: mesenchymal TEM4-18 mCherry cell survival
# [22] = MELAS cybrid survival, CellTiter-Glo 48 h, stronger effect = higher value
# [23] = Rieske KO mouse fibroblast survival, CellTiter-Glo 72 h
# [24] = stronger effect = lower value, cell number ratio, induced over uninduced
# [25] = measured here: relative caspase fold change +Dox/-Dox
# [26] = measured here: total cells with miR-34 induction, stronger effect = lower value
# [27] = measured here: total cells without miR-34 induction
structure (smiles),measurement,setting,value
CC(=O)N=c1sc(S(N)(=O)=O)nn1C,fluorescence ratio,[1],1.01 (inactive)
same,inhibition,[2],-0.45% (inactive)
same,inhibition,[3],-3.53% (inactive)
same,fluorescence ratio,[4],1.03 (inactive)
same,inhibition,[5],18.8% (inactive)
same,mean signal,[6],273 (inactive)
same,red/green cell ratio (normalised),[7],1.22 (inactive)
same,normalised cell number,[7]; [20],0.92
same,normalised cell number,[7]; [21],1.12
same,z-score,[8]; [22],-0.23 (inactive) and 0.0575 (inactive)
same,z-score,[8]; [23],-0.175 and -0.724
same,luciferase signal,[9],80 AU (inactive)
same,log fold change Tl+ flux,[10],0.00591 (inactive)
same,log fold change Tl+ flux,[11],-0.0785 (inactive)
same,log fold change Tl+ flux,[12],0.00714 (inactive)
same,log fold change Tl+ flux,[13],0.0268 (inactive)
same,log fold change Tl+ flux,[14],-0.0355 (inactive)
same,log fold change Tl+ flux,[15],0.00598 (inactive)
same,log fold change Tl+ flux,[16],-0.028 (inactive)
same,log fold change Tl+ flux,[17],-0.0276 (inactive)
Cn1cc[nH]c1=S,fluorescence ratio,[1],1.03 (inactive)
same,inhibition,[2],-3.18% (inactive)
same,inhibition,[3],-5.05% (inactive)
same,fluorescence ratio,[4],1.03 (inactive)
same,inhibition,[5],-12.3% (inactive)
same,mean signal,[6],225 (inactive)
same,red/green cell ratio (normalised),[7],0.96 (inactive)
same,normalised cell number,[7]; [20],1.12
same,normalised cell number,[7]; [21],1.08
same,z-score,[8]; [22],-0.106 (inactive) and 0.275 (inactive) and 0.138 (inactive)
same,z-score,[8]; [23],0.1 and 0.646 and -0.619
same,luciferase signal,[9],92 AU (inactive)
same,log fold change Tl+ flux,[10],0.00366 (inactive)
same,log fold change Tl+ flux,[11],-0.0456 (inactive)
same,log fold change Tl+ flux,[12],-0.00456 (inactive)
same,log fold change Tl+ flux,[13],0.0112 (inactive)
same,log fold change Tl+ flux,[14],-0.014 (inactive)
same,log fold change Tl+ flux,[15],-0.00969 (inactive)
same,log fold change Tl+ flux,[16],-0.000997 (inactive)
same,log fold change Tl+ flux,[17],-0.0252 (inactive)
CC(CCc1ccccc1)NCC(O)c1ccc(O)c(C(N)=O)c1 (stereo not drawn),fluorescence ratio,[1],1.06 (inactive)
same,inhibition,[2],-2.27% (inactive)
same,inhibition,[3],-5.05% (inactive)
same,fluorescence ratio,[4],1.02 (inactive)
same,inhibition,[5],0.489% (inactive)
same,mean signal,[6],243 (inactive)
same,red/green cell ratio (normalised),[7],1.34 (inactive)
same,normalised cell number,[7]; [20],0.93
same,normalised cell number,[7]; [21],1.24
same,z-score,[8]; [22],-0.172 (inactive) and 0.637 (inactive)
same,z-score,[8]; [23],-0.173 and -0.159
same,luciferase signal,[9],116 AU (inactive)
same,log fold change Tl+ flux,[10],0.0689 (inactive)
same,log fold change Tl+ flux,[11],0.0226 (inactive)
same,log fold change Tl+ flux,[12],0.0329 (inactive)
same,log fold change Tl+ flux,[13],0.0997 (inactive)
same,log fold change Tl+ flux,[14],0.00974 (inactive)
same,log fold change Tl+ flux,[15],-0.0121 (inactive)
same,log fold change Tl+ flux,[16],0.0332 (inactive)
same,log fold change Tl+ flux,[17],0.0956 (inactive)
OC[C@H]1O[C@@H](Oc2cc(O)cc(/C=C/c3ccc(O)cc3)c2)[C@H](O)[C@@H](O)[C@@H]1O,parasite load remaining,[18],100% (inactive)
same,viability,[18],78.3%
same,fluorescence ratio,[1],1 (inactive)
same,inhibition,[2],3.56% (inactive)
same,inhibition,[3],10.7% (inactive)
same,fluorescence ratio,[4],0.98 (inactive)
same,inhibition,[5],15% (inactive)
same,mean signal,[6],254 (inactive)
same,log fold change Tl+ flux,[10],0.0295 (inactive)
same,log fold change Tl+ flux,[11],-0.0141 (inactive)
same,log fold change Tl+ flux,[12],-0.0576 (inactive)
same,log fold change Tl+ flux,[13],-0.0711 (inactive)
same,log fold change Tl+ flux,[14],-0.0684 (inactive)
same,log fold change Tl+ flux,[15],-0.101 (inactive)
same,log fold change Tl+ flux,[16],-0.0629 (inactive)
same,log fold change Tl+ flux,[17],-0.0169 (inactive)
Nc1ccn([C@@H]2O[C@H](CO)[C@@H](O)C2O)c(=O)n1 (stereo partly drawn),parasite load remaining,[18],112% (inactive) and 32.3% (inactive)
same,viability,[18],77.2% and 77%
same,fluorescence ratio,[1],1 (inactive)
same,inhibition,[2],-5.15% (inactive)
same,inhibition,[3],-0.87% (inactive)
same,fluorescence ratio,[4],0.87 (inactive)
same,inhibition,[5],-3.33% (inactive)
same,mean signal,[6],259 (inactive)
same,fold change,[19]; [24],1.11 (inactive)
same,fold change,[19]; [25],1.22
same,cell count,[19]; [26],3020
same,cell count,[19]; [27],2720
same,z-score,[8]; [22],0.809 and -1.64 (inactive)
same,z-score,[8]; [23],2.19 and 0.364
same,luciferase signal,[9],88 AU (inactive)
same,log fold change Tl+ flux,[10],-0.0332 (inactive)
same,log fold change Tl+ flux,[12],0.0269 (inactive)
same,log fold change Tl+ flux,[14],0.0371 (inactive)
same,log fold change Tl+ flux,[15],0.00256 (inactive)
same,log fold change Tl+ flux,[16],-0.0266 (inactive)
same,log fold change Tl+ flux,[17],-0.0193 (inactive)
CC(=O)OCC(=O)[C@@]1(O)CC[C@H]2[C@@H]3C[C@H](C)C4=CC(=O)C=C[C@]4(C)[C@H]3[C@@H](O)C[C@@]21C,parasite load remaining,[18],68.8% (inactive)
same,viability,[18],94.7%
same,fluorescence ratio,[1],0.98 (inactive)
same,inhibition,[2],-2.27% (inactive)
same,inhibition,[3],0.29% (inactive)
same,fluorescence ratio,[4],0.99 (inactive)
same,inhibition,[5],6.5% (inactive)
same,mean signal,[6],251 (inactive)
same,fold change,[19]; [24],0.982 (inactive)
same,fold change,[19]; [25],1.01
same,cell count,[19]; [26],8310
same,cell count,[19]; [27],8460
same,luciferase signal,[9],112 AU (inactive)
same,log fold change Tl+ flux,[10],0.0243 (inactive)
same,log fold change Tl+ flux,[11],0.0602 (inactive)
same,log fold change Tl+ flux,[12],0.0726 (inactive)
same,log fold change Tl+ flux,[13],0.0393 (inactive)
same,log fold change Tl+ flux,[14],0.0089 (inactive)
same,log fold change Tl+ flux,[15],0.0193 (inactive)
same,log fold change Tl+ flux,[16],0.0544 (inactive)
same,log fold change Tl+ flux,[17],0.0284 (inactive)
C#C[C@]1(O)CC[C@H]2[C@@H]3CCC4=CC(=O)CC[C@@H]4[C@H]3CC[C@@]21C,fluorescence ratio,[1],0.96 (inactive)
same,inhibition,[2],1.36% (inactive)
same,inhibition,[3],3.34% (inactive)
same,fluorescence ratio,[4],0.96 (inactive)
same,inhibition,[5],-1.74% (inactive)
same,fold change,[19]; [24],0.992 (inactive) and 0.97 (inactive) and 0.797 (inactive)
same,fold change,[19]; [25],3.48 and 0.712 and 1.56
same,cell count,[19]; [26],9410 and 9190 and 8090
same,cell count,[19]; [27],9490 and 9470 and 10100
same,z-score,[8]; [22],0.108 (inactive) and 0.243 (inactive)
same,z-score,[8]; [23],0.0145 and -0.237
same,luciferase signal,[9],48 AU (inactive)
same,log fold change Tl+ flux,[10],0.0234 (inactive)
same,log fold change Tl+ flux,[11],0.0886 (inactive)
same,log fold change Tl+ flux,[12],0.0279 (inactive)
same,log fold change Tl+ flux,[13],0.0669 (inactive)
same,log fold change Tl+ flux,[14],0.0181 (inactive)
same,log fold change Tl+ flux,[15],0.0301 (inactive)
same,log fold change Tl+ flux,[16],0.0324 (inactive)
same,log fold change Tl+ flux,[17],0.062 (inactive)
